Compounds with a hit are over-represented: about 8.9% of the library has one in this group of screens.
M1 agonist = activates the M1 muscarinic receptor | CHO-M1 cells, Fluo-4 calcium fluorescence, agonist mode; stronger effect = higher value | B-score at 10 µM | 64,000 compounds, 3% hits | AID 626;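 active means fluorescence rise, raw or as B-score row- and column-corrected plate score, outside the 99.7% band of its plate's samples, either direction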
M1 antagonist = blocks the rat M1 muscarinic receptor response to acetylcholine; AID 628; P08482; B-score at 10 µM; 64,000 compounds, 3.4% hits; CHO-M1 cells, Fluo-4 calcium, ACh EC80 antagonist mode; stronger effect = lower value;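 active means calcium fluorescence response, raw or row-and-column corrected B-score, differing from the plate sample mean either way at a set confidence level, mostly lower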
Htt clearance = compounds clearing mutant huntingtin protein; HeLa Exon1htt(103Q)mCFP, aggregate imaging; zero = plate's median compound well; 47,000 compounds, 0.42% hits; inhibition, % at 1.5 µM;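 active means inhibition of aggregate fluorescence above about 70%, also judged a hit by eye on the cell image, limit read from the data, passing the limit was not always enough; inconclusive means no rule stated for this call; inactive means not judged a hit on image review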;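 further: cells exposed to compound for three days before fixation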
D1 allo mod = D1 dopamine receptor (human) allosteric modulation. P21728. HEK293 D1, CRE-luciferase, dopamine EC30 potentiation; actives deviate in either direction. B-score at 10 µM. 58,000 compounds, 5.9% hits. AID 641;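 active means luminescence count or its row- and column-corrected plate score outside the 99.7% band of the plate's sample wells, on either side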
WNV protease inh = WNV NS2B-NS3 proteinase inhibition; P06935; WNV NS2B-NS3 protease, fluorogenic substrate Ex360/Em465; stronger effect = lower value; z-score (no concentration beside the values); 65,000 compounds, 0.18% hits; AID 577; in the data active means z-score below about -3
M1 ag confirm = confirmation of rat M1 muscarinic receptor agonists. shares compounds with M1 agonist. CHO-M1 cells, Fluo-4 calcium fluorescence, agonist mode; actives lie on both sides. fluorescence change (max-min) at 10 µM. 1,700 compounds, 19% hits. AID 1488;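 active means fluorescence change differs from the solvent-only DMSO control mean at a set confidence level in both duplicate runs; inconclusive means differs from solvent-only control mean in just one of two runs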;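 further: an EC20 dose of acetylcholine follows compound addition during the same imaging run; raw fluorescence intensity difference in instrument units with no normalization to controls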
M4 ag counter = rat M4 muscarinic agonism, M1 counter-screen; CHO M4/Gqi5 cells, Fluo-4 calcium fluorescence, agonist mode; actives lie on both sides; shares compounds with M1 agonist; fluorescence change (max-min) at 10 µM; AID 1741; 1,700 compounds, 9% hits;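 active means fluorescence change differing from the plate's solvent-only control wells at 99.7% confidence in both duplicates, whether higher or lower; inconclusive means differs from solvent controls in only one of two duplicates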
Target sequence (P08485 whole entry, looked up): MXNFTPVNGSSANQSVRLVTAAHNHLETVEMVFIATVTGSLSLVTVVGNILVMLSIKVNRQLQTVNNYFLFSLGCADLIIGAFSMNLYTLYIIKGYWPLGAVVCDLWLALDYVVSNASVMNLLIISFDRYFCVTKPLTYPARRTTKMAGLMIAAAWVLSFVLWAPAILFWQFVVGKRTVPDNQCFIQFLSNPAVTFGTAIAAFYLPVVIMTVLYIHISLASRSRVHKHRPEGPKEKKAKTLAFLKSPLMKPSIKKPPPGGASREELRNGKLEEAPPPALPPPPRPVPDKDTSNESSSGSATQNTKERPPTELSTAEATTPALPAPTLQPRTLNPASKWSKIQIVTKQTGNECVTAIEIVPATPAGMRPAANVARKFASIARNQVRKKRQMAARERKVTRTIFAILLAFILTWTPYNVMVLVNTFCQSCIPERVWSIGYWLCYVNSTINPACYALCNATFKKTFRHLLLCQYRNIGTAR
Numbers without * were called inactive; u = inconclusive; x = no result shown.

SMILES | M1 agonist | M1 antagonist | Htt clearance | D1 allo mod | WNV protease inh | M1 ag confirm | M4 ag counter
Cc1cc(C(F)F)nn1CC(=O)NCc1ccccc1F | x | x | -27.6 | x | x | x | x
CCOC(=O)c1c(NC(=O)CSc2nnc(-c3ccccc3C)n2C)sc(C(C)=O)c1C | 2.36* | -5.18* | 75.8* | 0.577 | 1.39 | -9.58 | u
CCCC(=O)N(c1ccc(OCC)cc1)C1C=CS(=O)(=O)C1 (stereo not given) | -0.0593 | -1.88 | x | -0.664 | -0.78 | x | x
Cn1nc(-c2ccc(N3CCOCC3)c(NC(=O)COc3ccccc3)c2)c2ccccc2c1=O | 1.5 | -1.03 | -1.6 | -0.837 | -0.05 | x | x
COc1ccc(N(C)S(=O)(=O)c2cccc3cccnc23)c(OC)c1 | 5.22* | -1.17 | 33.9 | -0.103 | 0.67 | u | -60.7
CCCCn1c(/N=C/c2ccc(N(C)C)cc2)nc2ccccc21 | x | x | 9.7 | x | x | x | x
c1ccc(N2CCN(c3nc4cc5c(cc4s3)OCCO5)CC2)cc1 | 0.00858 | -0.469 | 46.5 | x | -0.54 | x | x
CC(C)CC(C(=O)Nc1oc(-c2ccco2)c(-c2ccco2)c1C#N)N1C(=O)c2ccccc2C1=O (stereo not given) | 12.6* | -1.94* | x | x | -1.97 | -5.57 | -33.3
c1csc(Cc2nc(-c3ccc(-n4cccc4)cc3)no2)c1 | -1.18 | -0.517 | x | -0.128 | 0.33 | x | x
COC(=O)c1ccc2c(c1)N(Cc1ccccc1F)C(=O)c1ccccc1S2=O (stereo not given) | 4.89* | -0.268 | x | 1.11 | 1.23 | u | -24
COc1ccc(CCNc2oc(-c3ccccc3OC)nc2C#N)cc1OC | 3.57* | 0.353 | x | 3.07 | -1.14 | -21.7 | -73.8*
N#CC1=C(N)c2ccccc2CC12CCCCC2 | x | x | 11.4 | x | x | x | x
Cc1ccccc1-c1nc2ccccc2[nH]1 | x | x | 7.5 | x | x | x | x
Cc1cc(=O)oc2ccc(OCC(=O)N(Cc3ccc(F)cc3)Cc3ccco3)cc12 | 6.36* | -2.41* | -41.5 | -0.937 | 0.32 | u | -37.1
COc1cc(C(=O)Nc2nccs2)c(Br)c(OC)c1OC | 2.89* | -0.647 | 7.9 | -1.18 | -0.41 | -10.6 | -41.1
O=C(NCCN1CCN(c2ccccc2F)CC1)c1cccn2c(=O)c3ccccc3nc12 | 6.71* | -1.15 | -23.8 | x | 1.34 | 28.9 | 12.2
C=CCn1c(SCC(=O)OCc2ccccc2)nc2c1c(=O)n(C)c(=O)n2C | x | x | 63.3 | -0.545 | 1.06 | x | x
C=C1c2cc(OC)ccc2NC(=O)N1CC | 8.22* | 0.0689 | x | x | 0.75 | 70.8* | 11.1
CCn1c(SCC(=O)Nc2cccc(C)n2)nnc1-c1ccco1 | -0.309 | 0.0197 | x | -0.362 | -0.13 | x | x
O=C(c1ccc(Cl)cc1)c1oc2ccccc2c1CS(=O)c1ccccc1 (stereo not given) | x | x | -20.6 | x | x | x | x
CCOC(=O)C1C(=O)CC(C)(O)C(C(=O)OCC)C1/C=C/c1ccccc1 (stereo not given) | 2.86* | -0.696 | 6.7 | -0.167 | 1.69 | -0.938 | -2.79
COc1ccc(NS(=O)(=O)c2ccc(OC)c3ccccc23)cn1 | -1.24 | -0.591 | x | -0.179 | -0.21 | x | x
CC(C)CCn1c(SCC(=O)OCn2nnc3ccccc3c2=O)nc2ccccc2c1=O | 3.67* | -0.0438 | 60.5 | 0.788 | -0.7 | -10.7 | -38.7
CCOC(=O)CC1=C(C(=O)OCC)C(c2ccc(OC)cc2OC)C(C#N)=C(N)O1 (stereo not given) | 6.99* | 1 | x | 1.02 | 0.45 | -1.69 | -43.2
CCCCNc1ncnc2c1cnn2-c1ccc(Cl)cc1 | -0.104 | -0.0936 | x | -2.01 | -0.85 | x | x
SMILES | M1 agonist | M1 antagonist | Htt clearance | D1 allo mod | WNV protease inh | M1 ag confirm | M4 ag counter
COc1cccc(C2=CC(c3ccccc3)n3ncnc3N2)c1 (stereo not given) | 32.9* | -0.298 | 13.7 | x | -0.65 | 159* | 148*
O=C(c1cn(CC(=O)N2CCCC2)c2ccccc12)C1CCCCC1 | -0.36 | 0.211 | 15.3 | 0.796 | -0.55 | x | x
Cc1ccc(-c2cc(C(F)F)nc(N3CCC(C)CC3)n2)cc1 | 4.23* | 0.705 | -45.5 | 2.6 | 0.37 | 3.35 | -8.72
CCOC(=O)CNC(=O)Cn1cnc2c(nnn2-c2cccc(Cl)c2)c1=O | 0.344 | -0.136 | -48.4 | -0.382 | 0.76 | x | x
CN(C)CCCN(C(=O)c1cccs1)c1nc(-c2ccccc2)cs1 | 13.7* | -8.72* | -21.8 | -4.75* | -0.59 | 27.5 | -23.9
Cc1c2c(n3c(nc4ccccc43)c1C#N)N(Cc1ccccn1)CC2 | -0.0305 | -0.2 | x | -0.152 | -0.44 | x | x
CCOC(=O)C(C)Oc1ccc(=O)n(-c2ccccc2)n1 (stereo not given) | 0.495 | -1.69 | -14.9 | 0.392 | 0.28 | x | x
COc1ccc(N(CC(=O)NC2CCCC2)C(=O)Cn2nnc(-c3ccc(C)cc3)n2)cc1OC | 13.2* | 0.0224 | x | x | -1.59 | u | -59.5
O=C(CN1CCOCC1)N1CCN(S(=O)(=O)c2ccccc2)C1c1ccccc1 (stereo not given) | 0.41 | 0.391 | x | x | -0.83 | x | x
Cc1cc(C(=O)Nc2sc3c(c2C#N)CCCCC3)cs1 | -0.347 | 0.418 | -20.9 | -3.45 | -0.42 | x | x
Cc1nc2ccccc2c2oc(C(=O)N3CCN(C4CCCCC4)CC3)cc12 | 2.43* | -3.19* | x | -1.31 | 0.41 | u | -42.9
O=C(NCc1ccccn1)C1CCC(=O)N1C1CCCC1 (stereo not given) | -0.57 | 0.0873 | x | 0.274 | 1.02 | x | x
Cc1nc(SCC(=O)N2CCC(C(N)=O)CC2)n[nH]1 | 3.93* | -0.179 | 8.5 | -0.769 | 1.3 | u | -44.7
CCOc1ccccc1Oc1c(C)oc2c(CN3CCN(CCO)CC3)c(O)ccc2c1=O | 0.137 | 0.094 | 30.3 | x | 1.47 | x | x
COc1ccc(/C=N/Nc2ccccc2)cc1Cn1nc(C)c([N+](=O)[O-])c1C | x | x | 23.3 | x | x | x | x
COc1ccc(NC(=O)Nc2c(C)n(C)n(-c3ccccc3)c2=O)cc1 | 0.0922 | -0.514 | x | -0.107 | 0.33 | x | x
COc1ccc(OC)c(NC(=O)C2CCCN(S(=O)(=O)c3cccc4cccnc34)C2)c1 (stereo not given) | 5.03* | -1.67 | x | 1.93 | -0.87 | -32.6* | -48.1
CCOC(=O)c1cccc(NC(=O)CSc2nc3cccnc3n2C)c1 | 3.3* | -1.12 | 28.3 | 2.58 | 0.83 | 0.888 | -25.7
Cc1cc(C)cc(NC(=O)CSc2nnc(-c3ccccc3)n2N)c1 | 0.959 | 0.109 | -6.0 | 0.996 | -2.06 | x | x
O=C1C=C(c2ccc(Cl)cc2)OC2(CCCC2)O1 | x | x | -33.9 | x | x | x | x
CC(C)OC(=O)c1cn(-c2ccccc2)nc1-c1ccco1 | 4.4* | -1.07 | x | 1.63 | 0.77 | -16.1 | -39.7
CCOC(=O)c1ccc(S(=O)(=O)Nc2cc(C(C)(C)C)no2)cc1 | 7.58* | 0.424 | -228.0 | 0.495 | 0.45 | -11.9 | -16
